# Rows were chosen to be rich in hits. Some 2.4% of all compounds tested hit in one or more screens of this group.
# PLCb3 inh = PLC-beta3 (human) inhibition, primary screen. hit rate 0.18% among 370,000. Purified PLC-beta3, fluorogenic substrate, fluorescence. inhibition, % at 12.2 µM. AID 720704. Q01970; in the data active means inhibition above about 11%
# Target sequence (Q01970 whole entry, looked up): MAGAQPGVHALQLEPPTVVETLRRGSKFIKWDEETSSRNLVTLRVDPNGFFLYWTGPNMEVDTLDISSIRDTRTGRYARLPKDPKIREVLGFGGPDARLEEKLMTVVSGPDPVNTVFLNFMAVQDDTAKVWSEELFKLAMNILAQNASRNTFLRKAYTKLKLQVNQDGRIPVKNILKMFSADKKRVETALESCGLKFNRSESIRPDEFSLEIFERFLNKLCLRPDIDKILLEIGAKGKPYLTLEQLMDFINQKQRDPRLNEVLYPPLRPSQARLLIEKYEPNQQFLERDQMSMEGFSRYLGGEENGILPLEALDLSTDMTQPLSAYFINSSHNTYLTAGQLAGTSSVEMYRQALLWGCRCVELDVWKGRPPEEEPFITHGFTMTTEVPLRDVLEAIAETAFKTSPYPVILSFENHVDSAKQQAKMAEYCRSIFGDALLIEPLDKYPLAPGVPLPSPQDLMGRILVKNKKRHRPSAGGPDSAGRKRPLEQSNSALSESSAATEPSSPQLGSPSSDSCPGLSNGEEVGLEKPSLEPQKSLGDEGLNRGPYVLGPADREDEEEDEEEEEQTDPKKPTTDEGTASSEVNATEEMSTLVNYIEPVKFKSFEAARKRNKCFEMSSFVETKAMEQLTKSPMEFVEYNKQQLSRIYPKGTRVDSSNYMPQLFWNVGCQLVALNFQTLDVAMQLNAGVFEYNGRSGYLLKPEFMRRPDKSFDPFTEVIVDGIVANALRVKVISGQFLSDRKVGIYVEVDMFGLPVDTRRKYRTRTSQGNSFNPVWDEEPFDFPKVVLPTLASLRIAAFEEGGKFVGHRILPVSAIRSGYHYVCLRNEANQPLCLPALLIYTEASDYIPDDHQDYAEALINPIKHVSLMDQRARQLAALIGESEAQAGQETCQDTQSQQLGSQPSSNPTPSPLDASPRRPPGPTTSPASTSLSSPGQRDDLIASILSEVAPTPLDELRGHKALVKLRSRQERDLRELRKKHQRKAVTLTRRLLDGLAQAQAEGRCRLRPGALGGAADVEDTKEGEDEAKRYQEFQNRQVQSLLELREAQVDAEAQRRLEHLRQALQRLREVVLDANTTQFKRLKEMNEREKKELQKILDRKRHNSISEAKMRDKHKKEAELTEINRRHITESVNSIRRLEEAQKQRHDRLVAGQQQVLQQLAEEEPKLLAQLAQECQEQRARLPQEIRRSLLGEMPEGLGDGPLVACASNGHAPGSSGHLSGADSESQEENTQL
# UHRF1 binding = UHRF1 methyl-DNA binding inhibition; Q96T88; UHRF1 binding to methylated oligo, TR-FRET; inhibition, % at 4.4 µM; hit rate 0.75% among 370,000; AID 687016;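 further: UHRF1 SRA domain binding a hemimethylated CpG hairpin DNA probe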
# PLC-gamma1 inh = PLC-gamma1 (human) inhibition, primary screen. AID 720700. P19174. hit rate 0.84% among 370,000. inhibition, % at 12.2 µM. purified PLC-gamma1, fluorogenic substrate, fluorescence; in the data active means inhibition above about 9.5%
# LEDGF integ inh = blocks HIV-1 LEDGF/p75-dependent DNA integration; inhibition, % at 3.7 µM; AID 743269; hit rate 0.64% among 370,000; TR-FRET IN-LEDGF/p75 DNA integration, Eu/Cy5;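 active means inhibition above the screen-wide mean plus 3 SD, cut at about 13% in these data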;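 further: signal is the Cy5 over europium emission ratio at 671 and 618 nm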
# MBD2 inh = inhibitors of human MBD2 binding to methylated oligonucleotide. inhibition, % at 4.4 µM. AID 686964. hit rate 0.31% among 370,000. Q9UBB5. TR-FRET; in the data active means inhibition above about 13%
# UHRF1 DNA bind = counter-screen for MBD2 inhibitors: human UHRF1 methylated DNA binding inhibitors | shares compounds with MBD2 inh | UHRF1 binding to methylated oligonucleotide, TR-FRET | inhibition, % at 4.4 µM | hit rate 25% among 1,000;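 further: UHRF1 SRA domain binding a labeled hemimethylated CpG hairpin DNA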
# MBD2 DBD conf = MBD2-DBD methyl-DNA binding inhibition, TR-FRET confirmation; shares compounds with MBD2 inh; TR-FRET MBD2-DBD binding to methylated oligonucleotide; inhibition, % at 4.4 µM; hit rate 26% among 1,000; AID 720531; in the data active means inhibition above about 14%
# Hits are given with their value; n = inactive; x = no result shown. Unless noted, no stated cut-off is given here; in the data, active means inhibition above about 21%; inactive means the rest.
SMILES,PLCb3 inh,UHRF1 binding,PLC-gamma1 inh,LEDGF integ inh,MBD2 inh,UHRF1 DNA bind,MBD2 DBD conf
COC(=O)C1CCN(C(c2cccs2)c2sc3nc(C)nn3c2O)CC1 (stereo not drawn),n,n,n,n,19,n,n
O=C(c1ccc(Cl)c(Cl)c1)N1CCC(Oc2cccnc2)CC1,n,n,n,n,n,x,x
O=C(CSc1nc2[nH]c(=O)cc(O)c2s1)Nc1nncs1,n,n,n,n,23,n,n
NS(=O)(=O)c1ccc(-c2c(-c3ccccc3)sc3ccccc23)cc1,n,22,n,n,14,n,n
COc1ccc(/C=C\c2nc(O)c([N+](=O)[O-])c(=O)[nH]2)cc1O,n,n,n,n,39,n,n
CN(C)Cc1c(O)ccc2c3c(c(=O)oc12)CCCCC3,n,n,n,n,n,x,x
C=CC[C@@H](CC(=O)OC(C)(C)C)C(=O)OC[C@H]1CCCN1C(=O)[C@@H](CC=C)CC(=O)N[C@H](CO)Cc1ccccc1,n,n,n,n,n,x,x
CC1(C)CC(=O)C=C(Nc2ccccc2NC(=O)c2cc(F)ccc2F)C1,n,n,n,n,n,x,x
CCN(CC)S(=O)(=O)c1ccc(C(=O)NCc2nnc(SCC(=O)OC)n2C)cc1,n,n,n,n,21,n,n
Cc1cc2c(=Cc3ccc(N(C)C)cc3)c3ccccc3n2[n+]1C,n,47,n,n,32,60,64
Cc1ccc(-c2csc3nc4cc(C(=O)NC5CCC(O)CC5)ccc4c(=O)n23)cc1 (stereo not drawn),n,n,n,n,14,n,n
CCOC(=O)c1cnc2c(cnn2C)c1NCc1ccc(OC)cc1,n,n,n,n,44,n,n
COC(=O)[C@]12C[C@H](CC(=O)N3CCOCC3)C(=O)N(CCC3=CCCCC3)C1=C[C@H](C1CCCC1)O[C@@H]2C,n,n,n,n,n,x,x
S=C(NCCN1CCOCC1)Nc1ccc(Cl)cc1,n,n,n,n,n,x,x
COc1ccc(N(CC(=O)Nc2cccc(C)c2)S(=O)(=O)c2c(C)n[nH]c2C)cc1,n,n,n,n,n,x,x
CCOc1ccc(NC(=O)NN2C(C)CCCC2C)cc1 (stereo not drawn),n,n,n,n,102,n,n
O=C1CN=C(Nc2ccccc2)N1Cc1cccs1,n,n,n,n,35,n,n
CC(C)C[C@@H](CN1CCC[C@H]1CN1C(=O)C(=O)NC[C@@H]1Cc1ccccc1)N1C[C@H](Cc2ccc(O)cc2)N(CC2CCCCC2)C(=O)C1=O,n,n,n,n,n,x,x
CCOC(=O)Cn1cc(CN2CCS(=O)(=O)N(Cc3ccccc3)C(C(=O)OC)C2)nn1 (stereo not drawn),n,n,n,n,14,n,n
Cc1ccc(NC(=O)OC2CC3CC2[C@H]2CCCCN2[C@H]3Cc2ccccc2)cc1 (stereo partly drawn),n,n,n,n,n,x,x
CN(C)S(=O)(=O)n1cc(/C=C(\NC(=O)c2ccccc2Cl)C(=O)N2CCCC2)c2ccccc21,n,n,n,n,n,x,x
CCOC(=O)c1sc(NC(=O)Nc2ccccc2F)nc1C,n,n,n,n,n,x,x
Cc1ccccc1NC(=O)c1ccc2nccnc2c1,n,n,n,n,16,n,n
CC(=O)Nc1ccc(C=NNc2ccc([N+](=O)[O-])cc2S(=O)(=O)Nc2ccccc2C(=O)O)cc1,n,n,n,n,n,x,x
O=C1c2ccccc2C(=O)c2c(NCCCN(CCO)CCO)cccc21,n,36,n,n,56,57,59
SMILES,PLCb3 inh,UHRF1 binding,PLC-gamma1 inh,LEDGF integ inh,MBD2 inh,UHRF1 DNA bind,MBD2 DBD conf
COc1ccc(OCC(C)CN2CCC(C(O)(c3ccccc3)c3ccccc3)CC2)cc1 (stereo not drawn),n,n,n,n,n,x,x
COC(=O)[C@]1(C#N)CC(=O)N(Cc2ccc(Cl)cc2)[C@@H]1c1ccc(OC)cc1,n,n,n,n,n,x,x
CC(C)Oc1ccc2nnnn2n1,n,22,n,n,14,n,n
Cc1cnn(-c2cc(Oc3ccccc3)ncn2)c1,n,n,n,n,16,n,n
CCOc1ccc(NC(=O)c2cccc(-n3cccc3)c2)cc1S(=O)(=O)N1CCOCC1,n,54,n,n,31,77,68
COC(C(=O)N1CCC(CCC(=O)Nc2ccccc2)CC1)c1ccccc1 (stereo not drawn),n,27,n,n,15,n,n
O=C(NNC(=S)NC(=O)c1ccc(F)cc1)c1ccncc1,n,n,n,n,n,x,x
O=c1[nH]c(SCCOc2ccccc2F)nc2ccccc12,n,23,n,n,14,n,n
COc1ccc(CN(C(=O)c2ccc(C)cc2)C2CCS(=O)(=O)C2)cc1 (stereo not drawn),n,n,n,n,n,x,x
CN1CCn2cnc(C(=O)Nc3ccc(CNC(=O)OC(C)(C)C)cc3)c2C1=O,n,25,n,n,15,n,n
O=C(C1CCN(c2cncnc2)CC1)N1CCCC1,n,n,n,n,n,x,x
COc1ccc2cc3cc(C(=O)Nc4ccc(F)cc4)sc3nc2c1,n,n,n,n,29,29,28
CCC(C)NCCCOc1cc(Cl)ccc1Cl (stereo not drawn),n,n,n,n,n,x,x
Cc1cc2[nH]c3c4ccccc4nc(C)c3c2cc1C,n,n,n,n,17,n,33
O=C(Cc1cccs1)N/N=C\c1ccc(O)cc1,n,n,n,n,n,x,x
Cc1nnc2sc(SCC(=O)N3CCC(C)CC3)nn2c1=O,n,n,n,n,n,x,x
O=C(N/N=C/C=C/c1cccc([N+](=O)[O-])c1)c1ccncc1,n,n,n,n,n,x,x
Cc1c(C(=O)Nc2cccc(F)c2)cnn1-c1ccccc1,n,n,n,n,13,n,n
CCN1CCCCC(NC(C)=O)C1=O (stereo not drawn),n,n,n,n,n,x,x
COC(=O)[C@]12C[C@H](CC(=O)NCc3cccs3)C(=O)N(Cc3ccco3)C1=C[C@H](C(C)C)O[C@@H]2C1CC1,n,n,n,n,n,x,x
O=C(N=Nc1c(O)n(Cc2ccccc2)c2ccccc12)c1ccc(O)cc1,n,n,n,n,41,n,n
COC(=O)C[C@H]1CC[C@@H]2[C@@H](COc3ccc(NC(=O)Nc4cccc(C)c4)cc3C(=O)N2C)O1,n,n,n,n,n,x,x
COC(=O)[C@]12C[C@H](CC(=O)NCc3ccccc3)C(=O)N(Cc3cccc4ccccc34)C1=C[C@H](C(C)(C)C)O[C@@H]2C,n,n,n,n,n,x,x
CCOC(=O)c1cc(-c2ccccc2)sc1NC(=O)CSc1nnnn1C,n,n,n,n,n,x,x
COC(=O)[C@]12C[C@H](CC(=O)NCc3ccc(C)o3)C(=O)N(CCc3ccc(OC)c(OC)c3)C1=C[C@H](C1CCCC1)O[C@@H]2C,n,n,n,n,n,x,x
O=C(NCc1ccc2c(c1)OCO2)C1CCC(CNS(=O)(=O)c2ccc(Cl)cc2)CC1 (stereo not drawn),n,n,n,n,20,n,n
O=C(NC1CCC1)c1ccc(C#Cc2cccc(F)c2)nc1,n,n,n,n,17,n,n
